From PubChem BioAssay (EPA / NIEHS)
Activity calls are given as the source filed them. Rule for the calls: active = hit-call score of the fitted dose curve at least 0.9, where 1 is the maximum; inactive = score below 0.9.

Tests used:
Settings in all cases: mRNA level, 48 h; actives raise or lower the signal
[1] = read-out: Interleukin 6 (IL6), IL6 (gene 3569); assay: LTEA_HepaRG_IL6: Life Technologies and Expression Analysis (LTEA) Assay for Interleukin 6 (IL6) using HepaRG (AID 2283509)
How it was run: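 Differentiated human HepaRG cells, plated 48 h then switched to serum-free induction medium, were exposed in duplicate for 48 h to eight half-log concentrations up to 100 uM in 0.5% DMSO. IL6 mRNA measured by qRT-PCR, normalized to ACTB/GAPDH/POLR2A.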

[2] = read-out: Potassium channel subfamily K member 1 (KCNK1), KCNK1 (gene 3775); assay: LTEA_HepaRG_KCNK1: Life Technologies and Expression Analysis (LTEA) Assay for Potassium channel subfamily K member 1 (KCNK1) using HepaRG (AID 2283511)
How it was run: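 Differentiated human HepaRG cells in serum-free induction medium were exposed in duplicate for 48 h to 8 half-log concentrations up to 100 uM in 0.5% DMSO. KCNK1 mRNA was measured by TaqMan qRT-PCR, normalized to ACTB, GAPDH and POLR2A, and fitted bidirectionally versus DMSO.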

[3] = read-out: Keratin 19 (KRT19), KRT19 (gene 3880); assay: LTEA_HepaRG_KRT19: Life Technologies and Expression Analysis (LTEA) Assay for Keratin 19 (KRT19) using HepaRG (AID 2283512)
How it was run: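 Readout is qRT-PCR of KRT19 mRNA, normalized to ACTB, GAPDH and POLR2A, from HepaRG cells treated 48 h with eight-point half-log dilutions topping at 100 uM. Activity in either direction is scored relative to 0.5% DMSO vehicle.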

[4] = read-out: JUN Transcription Factor, JUN (gene 3725); assay: LTEA_HepaRG_JUN: Life Technologies and Expression Analysis (LTEA) Assay for JUN Transcription Factor using HepaRG (AID 2283513)
How it was run: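 Differentiated HepaRG cells were exposed to chemicals for 48 h in serum-free induction medium, 8 concentrations from 100 uM in half-log steps, 0.5% DMSO vehicle, in duplicate. JUN mRNA was quantified by TaqMan qRT-PCR, normalized to ACTB, GAPDH, POLR2A.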

[5] = read-out: Lipase C (LIPC), LIPC (gene 3990); assay: LTEA_HepaRG_LIPC: Life Technologies and Expression Analysis (LTEA) Assay for Lipase C (LIPC) using HepaRG (AID 2283514)
How it was run: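 Differentiated human HepaRG cells in serum-free induction medium were exposed in duplicate for 48 h to eight concentrations (top 100 uM, half-log steps, 0.5% DMSO). LIPC mRNA was quantified by TaqMan qRT-PCR, normalized to ACTB, GAPDH and POLR2A, with bidirectional fitting versus DMSO.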

[6] = read-out: Lipoprotein lipase (LPL), LPL (gene 4023); assay: LTEA_HepaRG_LPL: Life Technologies and Expression Analysis (LTEA) Assay for Lipoprotein lipase (LPL) using HepaRG (AID 2283515)
How it was run: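 Differentiated human HepaRG cells in serum-free induction medium were exposed in duplicate for 48 h to eight half-log concentrations (top 100 uM) in 0.5% DMSO. LPL mRNA was quantified by TaqMan qRT-PCR, normalized to ACTB, GAPDH and POLR2A.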

[7] = read-out: MicroRNA 122 (MIR122), gene 406906; assay: LTEA_HepaRG_MIR122: Life Technologies and Expression Analysis (LTEA) Assay for MicroRNA 122 (MIR122) using HepaRG (AID 2283516); note: the transcript read is the microRNA miR-122
How it was run: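 Differentiated human HepaRG cells were exposed 48 h in serum-free induction medium to eight half-log concentrations (top 100 uM, 0.5% DMSO). Transcript level was measured by TaqMan qRT-PCR, normalized to ACTB, GAPDH and POLR2A, and fitted bidirectionally versus DMSO.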

[8] = read-out: matrix metalloproteinase-10 (MMP10), MMP10 (gene 4319); assay: LTEA_HepaRG_MMP10: Life Technologies and Expression Analysis (LTEA) Assay for matrix metalloproteinase-10 (MMP10) using HepaRG (AID 2283517)
How it was run: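 HepaRG, collagen I, ~100,000 cells/well; serum-free induction medium; 48 h exposure, duplicate, 8-pt half-log to 100 uM, 0.5% DMSO. Readout: TaqMan qRT-PCR, normalized to ACTB/GAPDH/POLR2A; bidirectional fit vs DMSO.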

MYC, MYC (gene 4609) = assay: LTEA_HepaRG_MYC: Life Technologies and Expression Analysis (LTEA) Assay for MYC using HepaRG (AID 2283518)
How it was run: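 Expression changes were scored by TaqMan qRT-PCR with ACTB, GAPDH and POLR2A normalization. Cultures in serum-free induction medium received duplicate 8-point concentration series, highest 100 uM, for 48 h; DMSO (0.5%) served as baseline.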

[9] = read-out: matrix metalloproteinase-3 (MMP3), MMP3 (gene 4314); assay: LTEA_HepaRG_MMP3: Life Technologies and Expression Analysis (LTEA) Assay for matrix metalloproteinase-3 (MMP3) using HepaRG (AID 2283519)
How it was run: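 Differentiated human HepaRG cells, plated 48 h on collagen I, were exposed in duplicate for 48 h in serum-free induction medium to eight half-log concentrations up to 100 uM in 0.5% DMSO. MMP3 mRNA was quantified by TaqMan qRT-PCR, normalised to ACTB, GAPDH and POLR2A.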

[10] = read-out: Paternally Expressed 10 (PEG10), PEG10 (gene 23089); assay: LTEA_HepaRG_PEG10: Life Technologies and Expression Analysis (LTEA) Assay for Paternally Expressed 10 (PEG10) using HepaRG (AID 2283520)
How it was run: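 Differentiated HepaRG cells, plated 48 h then switched to serum-free induction medium, were exposed in duplicate for 48 h to eight half-log concentrations topping at 100 uM in 0.5% DMSO. PEG10 mRNA was quantified by TaqMan qRT-PCR, normalised to ACTB, GAPDH and POLR2A.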

[11] = read-out: Nuclear factor NF-kappa-B p105 subunit (Homo sapiens) (UniProt P19838); assay: LTEA_HepaRG_NFKB1: Life Technologies and Expression Analysis (LTEA) Assay for Nuclear Factor Kappa B Subunit 1 (NFKB1) using HepaRG (AID 2283521)
How it was run: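 Differentiated human HepaRG cells were exposed for 48 h in serum-free induction medium to eight concentrations (top 100 uM, half-log steps, 0.5% DMSO), in duplicate. NFKB1 mRNA was measured by TaqMan qRT-PCR, normalized to ACTB/GAPDH/POLR2A, and fitted bidirectionally against DMSO.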

[12] = read-out: Protein phosphatase 2A (PPP2R4), PTPA (gene 5524); assay: LTEA_HepaRG_PPP2R4: Life Technologies and Expression Analysis (LTEA) Assay for Protein phosphatase 2A (PPP2R4) using HepaRG (AID 2283522)
How it was run: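 Differentiated HepaRG cells in serum-free induction medium were exposed in duplicate for 48 h to eight concentrations, top 100 uM with half-log dilutions, in 0.5% DMSO. PPP2R4 mRNA was quantified by TaqMan qRT-PCR, normalized to ACTB, GAPDH and POLR2A.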

[13] = read-out: Phosphatase and tensin (PTEN), PTEN (gene 5728); assay: LTEA_HepaRG_PTEN: Life Technologies and Expression Analysis (LTEA) Assay for Phosphatase and tensin (PTEN) using HepaRG (AID 2283523)
How it was run: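 Differentiated human HepaRG cells, plated 48 h then switched to serum-free induction medium, were exposed in duplicate for 48 h to eight half-log concentrations up to 100 uM in 0.5% DMSO. PTEN mRNA measured by TaqMan qRT-PCR, normalized to ACTB/GAPDH/POLR2A, bidirectional fit versus DMSO.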

[14] = read-out: solute carrier (SLC22A1), SLC22A1 (gene 6580); assay: LTEA_HepaRG_SLC22A1: Life Technologies and Expression Analysis (LTEA) Assay for solute carrier (SLC22A1) using HepaRG (AID 2283524)
How it was run: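 Human HepaRG cells were plated 48 h, switched to serum-free induction medium, then exposed in duplicate for 48 h to 8-point half-log series from 100 uM in 0.5% DMSO. SLC22A1 mRNA measured by qRT-PCR, normalized to ACTB/GAPDH/POLR2A, fitted bidirectionally versus DMSO.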

[15] = read-out: Pyruvate Dehydrogenase Kinase 4 (PDK4), PDK4 (gene 5166); assay: LTEA_HepaRG_PDK4: Life Technologies and Expression Analysis (LTEA) Assay for Pyruvate Dehydrogenase Kinase 4 (PDK4) using HepaRG (AID 2283525)
How it was run: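 Differentiated human HepaRG cells, pre-cultured 48 h, were exposed in duplicate for 48 h in serum-free induction medium to eight half-log concentrations up to 100 uM in 0.5% DMSO. PDK4 mRNA was quantified by qRT-PCR, normalized to ACTB, GAPDH and POLR2A, bidirectional fitting versus DMSO.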

[16] = read-out: NAD(P)H dehydrogenase [quinone] 1 (NQO1), NQO1 (gene 1728); assay: LTEA_HepaRG_NQO1: Life Technologies and Expression Analysis (LTEA) Assay for NAD(P)H dehydrogenase [quinone] 1 (NQO1) using HepaRG (AID 2283526)
How it was run: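 Differentiated HepaRG cells, plated 48 h and then switched to serum-free induction medium, were exposed in duplicate for 48 h to 8-point half-log concentrations up to 100 uM in 0.5% DMSO. mRNA measured by qRT-PCR, normalized to ACTB, GAPDH, POLR2A; bidirectional fit versus DMSO.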

[17] = read-out: Nuclear factor erythroid 2-related factor 2 (Homo sapiens) (UniProt Q16236); assay: LTEA_HepaRG_NFE2L2: Life Technologies and Expression Analysis (LTEA) Assay for Nuclear factor erythroid 2-related factor 2 (NFE2L2) Transcription Factor using HepaRG (AID 2283527)
How it was run: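 Differentiated human HepaRG cells in serum-free induction medium were exposed for 48 h to eight concentrations (top 100 uM, half-log dilutions, 0.5% DMSO), in duplicate. NFE2L2 mRNA was quantified by TaqMan qRT-PCR, normalized to ACTB, GAPDH and POLR2A, with bidirectional fitting versus DMSO.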

Measured: AC50

Chain of Nuclear factor NF-kappa-B p105 subunit (Homo sapiens) (P19838 whole entry, looked up): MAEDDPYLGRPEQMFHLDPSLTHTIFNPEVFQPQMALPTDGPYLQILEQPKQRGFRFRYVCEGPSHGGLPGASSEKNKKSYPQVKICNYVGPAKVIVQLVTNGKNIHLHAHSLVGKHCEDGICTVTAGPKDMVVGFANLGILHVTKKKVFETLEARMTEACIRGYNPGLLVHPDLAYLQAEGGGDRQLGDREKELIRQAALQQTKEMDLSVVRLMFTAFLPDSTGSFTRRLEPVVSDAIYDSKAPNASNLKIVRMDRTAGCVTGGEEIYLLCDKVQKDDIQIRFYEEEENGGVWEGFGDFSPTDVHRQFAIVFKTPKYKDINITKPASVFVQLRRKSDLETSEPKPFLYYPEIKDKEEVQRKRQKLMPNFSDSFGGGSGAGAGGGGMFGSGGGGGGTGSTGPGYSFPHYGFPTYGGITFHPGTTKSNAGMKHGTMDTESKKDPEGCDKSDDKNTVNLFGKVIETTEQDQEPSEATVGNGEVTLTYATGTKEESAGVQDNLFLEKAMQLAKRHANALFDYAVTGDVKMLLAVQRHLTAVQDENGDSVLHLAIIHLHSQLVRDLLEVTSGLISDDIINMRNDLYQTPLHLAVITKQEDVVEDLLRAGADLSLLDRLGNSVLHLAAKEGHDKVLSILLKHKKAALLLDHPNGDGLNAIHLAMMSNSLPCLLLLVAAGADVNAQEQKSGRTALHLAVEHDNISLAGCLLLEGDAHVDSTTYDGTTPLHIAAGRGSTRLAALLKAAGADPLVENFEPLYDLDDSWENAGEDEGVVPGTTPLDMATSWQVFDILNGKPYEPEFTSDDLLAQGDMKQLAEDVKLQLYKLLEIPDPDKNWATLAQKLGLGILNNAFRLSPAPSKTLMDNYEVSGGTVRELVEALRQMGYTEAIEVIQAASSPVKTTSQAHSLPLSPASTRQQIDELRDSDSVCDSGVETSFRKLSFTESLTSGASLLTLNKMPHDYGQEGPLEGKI
Chain of Nuclear factor erythroid 2-related factor 2 (Homo sapiens) (Q16236 whole entry, looked up): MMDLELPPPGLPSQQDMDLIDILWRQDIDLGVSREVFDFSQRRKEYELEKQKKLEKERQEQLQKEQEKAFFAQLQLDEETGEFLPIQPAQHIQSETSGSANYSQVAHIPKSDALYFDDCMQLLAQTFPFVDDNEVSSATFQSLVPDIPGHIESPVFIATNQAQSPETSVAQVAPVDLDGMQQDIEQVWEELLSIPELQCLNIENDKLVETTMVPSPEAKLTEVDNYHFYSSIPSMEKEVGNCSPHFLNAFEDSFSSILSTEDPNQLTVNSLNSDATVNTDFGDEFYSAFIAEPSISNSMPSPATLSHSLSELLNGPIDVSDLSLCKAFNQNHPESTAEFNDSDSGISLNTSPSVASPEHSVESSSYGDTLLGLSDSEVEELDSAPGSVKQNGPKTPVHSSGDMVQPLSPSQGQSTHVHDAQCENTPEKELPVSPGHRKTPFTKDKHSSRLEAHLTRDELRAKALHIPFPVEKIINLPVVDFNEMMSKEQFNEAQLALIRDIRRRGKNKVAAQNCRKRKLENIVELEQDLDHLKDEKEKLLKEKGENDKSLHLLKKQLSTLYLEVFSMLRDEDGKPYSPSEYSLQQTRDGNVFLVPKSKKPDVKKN

CC(C)c1ccc(C(=O)N=C(N)N)cc1S(C)(=O)=O
inactive: [1] | [3] | [10]
active: [2] 0.377 µM | [4] 0.395 µM | [5] 0.607 µM | [6] 0.31 µM | [7] 0.334 µM | [8] 67.9 µM | MYC, MYC (gene 4609) 0.343 µM | [9] 1.4 µM | [11] 0.291 µM | [12] 0.532 µM | [13] 0.277 µM | [14] 0.35 µM | [15] 0.362 µM | [16] 0.959 µM | [17] 7.8 µM

CCCCC(CC)COC(=O)CC(C(=O)OCC(CC)CCCC)S(=O)(=O)O (stereo unspecified)
active: [1] 91.4 µM | [4] 77.6 µM | [6] 82.1 µM | MYC, MYC (gene 4609) 85 µM | [10] 89 µM | [12] 80.9 µM | [13] 80.9 µM | [14] 50 µM
inactive: all other assays above
